Test [1] in a line: NCI Yeast Anticancer Drug Screen. Data for the rad50 strain (AID 155).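 Note: 0% = growth of vehicle-only cultures of the same strain.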 As to conditions: S. cerevisiae rad50 strain growth inhibition; at 50.0 µM; stronger effect = higher value. In short, it runs like this:
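Readout: growth inhibition relative to vehicle-treated cultures. Compound exposure was carried out in a genetically defined yeast strain deficient in DNA damage repair.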

Test [2] can be described thus: NCI Yeast Anticancer Drug Screen. Data for the mec2-1 strain (AID 157). As to conditions: S. cerevisiae mec2-1 strain, at 50.0 µM, stronger effect = higher value. The essentials:
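Cells of the genetically defined mec2-1 yeast strain are incubated with test compound. Inhibition of growth is calculated against vehicle-treated controls.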

The nature of test [3]: NCI Yeast Anticancer Drug Screen. Data for the sgs1 mgt1 strain (AID 161).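 Note: 0% = growth of cultures given vehicle only.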 Particulars: S. cerevisiae sgs1 mgt1 strain, at 50.0 µM, stronger effect = higher value. In short, it runs like this:
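Read-out: growth inhibition vs vehicle controls. Cells: mutant yeast strain deficient in DNA damage repair.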

Test [4] in a line: NCI Yeast Anticancer Drug Screen. Data for the cln2 rad14 strain (AID 165).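 Note: 0% = growth equal to vehicle treated cultures.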 As to conditions: S. cerevisiae cln2 rad14 strain, at 50.0 µM, stronger effect = higher value. The essentials:
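The screen exposed genetically defined yeast (cln2 rad14) to test compounds and scored growth inhibition relative to vehicle-treated controls.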

The nature of test [5]: NCI Yeast Anticancer Drug Screen. Data for the bub3 strain (AID 167). Particulars: S. cerevisiae bub3 mutant strain, at 50.0 µM, stronger effect = higher value. In short, it runs like this: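 Readout: yeast growth inhibition, expressed relative to vehicle-only wells. The test organism is a mutant strain from a panel with lesions in DNA repair or checkpoint genes.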
Test [6] is described as follows: NCI Yeast Anticancer Drug Screen. Data for the mlh1 rad18 strain (AID 175). Particulars: S. cerevisiae mlh1 rad18 strain growth inhibition; at 50.0 µM; stronger effect = higher value. The essentials: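 Compound-treated yeast growth, normalised to vehicle controls. Strain bears defined DNA repair mutations.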

Results on 21 molecules are retold here after PubChem BioAssay (NCI).

This is part of a sample that, as a whole, favours compounds with a hit. Of some 79,000 tested, about 15% had one in any assay. A number with no mark means an inactive call. Calls of active or inactive are those of the source. Cut-off read from the data, not from the text of the source: active = growth inhibition above about 70%; inactive = the rest.

As for `CCCC1=C(OC)C(=O)c2c(C)cc(Cl)nc2C1=O`, the growth inhibition in test [1] is 48.5%; in test [2], 48.2%; in test [3], 86.2% (active); in test [4] it was 78.8% (active); in test [5], 87.5% (active); in test [6] it was 38.9%.

Take `O=C1C(Cc2ccc(O)cc2)NC(=S)N1c1ccccc1` (stereo unspecified): the growth inhibition was 0.6% in test [1]; -9.85% in test [2]; 24.9% in test [3]; -2.75% in test [4]; 20% in test [5]; -19.8% in test [6].

Turning to `[NH-]c1ncnc2c1N=C[N+]2=CC=CCO`, the growth inhibition was -1.6% in test [1]; -17% in test [2]; -19.7% in test [3]; -7.6% in test [4]; -28.4% in test [5]; -10.7% in test [6].

Regarding `CC(C)(C)CC(C)(C)Nc1ccc(C(N)=O)cc1`, the growth inhibition in test [1] was -2.35%; in test [2] it was 15.2%; in test [3] it was -20.9%; in test [4] it was -8.2%; in test [5], 7.7%; in test [6], 9.6%.

In the case of `O=C(NCCCl)NCc1ccco1`, the growth inhibition in test [1] is -6.6%; in test [2] it was 0.9%; in test [3] it was -3.55%; in test [4] it was -39.2%; in test [5] it was -4.85%; in test [6], -0.9%.

As for `O=c1sccc2ccccc12`, the growth inhibition in test [1] was 28.1%; in test [2], 25.4%; in test [3], 2.5%; in test [4], 9.4%; in test [5] it was 10.3%; in test [6] it was 1.35%.

With `CCCc1nc(CCC)nc(CCC)n1`, the growth inhibition in test [1] was -13.8%; in test [2], -5.35%; in test [3], -10.2%; in test [4], -6.5%; in test [5], 5.55%; in test [6], -14.7%.

For `CC(C)(C)N(OC(=O)c1ccc(C#N)cc1)c1ccccc1`, the growth inhibition was 15.4% in test [1]; 11.6% in test [2]; 3.55% in test [3]; 7.75% in test [4]; 4.2% in test [5]; 3.35% in test [6].

As to `CCOC(=O)CCCCCC(C(=O)OCC)c1nc2ccccc2[nH]c1=O` (stereo unspecified), the growth inhibition was -14.4% in test [1]; 0.4% in test [2]; 10.9% in test [3]; -5.1% in test [4]; 11.1% in test [5]; 8.55% in test [6].

Turning to `Cc1cccc(NC(=O)O/N=C(\Cl)C(C)C)c1`, the growth inhibition in test [1] is -13.8%; in test [2], -34.9%; in test [3], 70%; in test [4], 0.4%; in test [5], 35.4%; in test [6] it was -43.4%.

As for `O=c1/c(=C/c2ccc3c(c2)OCO3)sc2nnc(-c3ccco3)n12`, the growth inhibition in test [1] is 1.85%; in test [2] it was -30.1%; in test [3] it was 17.9%; in test [4], 20.6%; in test [5], -19.9%; in test [6] it was -3.35%.

With `CS/N=C(\c1ccccc1)N1CCOCC1`, the growth inhibition in test [1] was -38.2%; in test [2], -5.7%; in test [3], -4.95%; in test [4], -21.1%; in test [5] it was 4.25%; in test [6] it was 5.2%.

As for `C=C[C+](CCCC)C(=O)[O-]`, the growth inhibition in test [1] was -20.2%; in test [2], -24.1%; in test [3], -11.1%; in test [4], -19.8%; in test [5] it was -12.8%; in test [6], -34.9%.

As for `CC(C)(Nc1nc2c(ncn2C2OC(CO)C(O)C2O)c(=O)[nH]1)P(=O)(O)O` (stereo unspecified), the growth inhibition was 4.4% in test [1]; -0.4% in test [2]; 17% in test [3]; 11.1% in test [4]; -5.4% in test [5]; 2.9% in test [6].

With `N#Cc1cc2ccccc2n(Cc2ccccc2)c1=O`, the growth inhibition in test [1] is -8.85%; in test [2] it was -9.9%; in test [3], -9.4%; in test [4], 7.85%; in test [5], 3.75%; in test [6], -9.55%.

Consider `Cc1nc(C)c(CC#N)s1`, for which the growth inhibition is -9.25% in test [1]; -10% in test [2]; -1.75% in test [3]; -15.1% in test [4]; -2% in test [5]; 13.7% in test [6].

Consider `CCCCCCOC(=O)CCCCCC1CCCCC1`, for which the growth inhibition in test [1] was 3.15%; in test [2], -6.5%; in test [3] it was 2.3%; in test [4], -77.4%; in test [5], -6.05%; in test [6], -6.55%.

Regarding `Cc1ccc(S(=O)(=O)OC2C3OC(C)(C)OC3OC2C2CSC(=S)S2)cc1` (stereo unspecified), the growth inhibition was 0.3% in test [1]; -6.6% in test [2]; 10.1% in test [3]; -12.8% in test [4]; -25.3% in test [5]; 4% in test [6].

On to `Nc1ccc2c(c1)NCC2`, for which the growth inhibition in test [1] is -27.6%; in test [2], -45.7%; in test [3], -17.1%; in test [4] it was 12.1%; in test [5], -14.9%; in test [6], -16.6%.

On to `O=c1c(O)c(-c2cc(O)c(O)c(O)c2)oc2cc(O)ccc12`, for which the growth inhibition in test [1] was -35.5%; in test [2], -36.8%; in test [3], -24.3%; in test [4] it was -8.8%; in test [5], -32.8%; in test [6], -29.8%.

For the molecule `COc1c(C)c2c(c(Br)c1N)COCO2`, the growth inhibition is 3.75% in test [1]; 16.9% in test [2]; -10.7% in test [3]; 8.95% in test [4]; -7.05% in test [5]; -21.6% in test [6].
